# From PubChem BioAssay
# A selection follows.
# aSyn 5UTR act – Activators working through SNCA 5'UTR binding (MLPCN); activity score, % (tested at 7.5 µM), hits read low; AID 1814; alpha-synuclein 5'UTR reporter, activators screen; 300,000 tested, 7.1% active; in the data active = activity score below about -60%
# Numbers without * were called inactive.
SMILES,aSyn 5UTR act
Cc1ccc(NC(=O)c2ccc([N+](=O)[O-])o2)c(C)c1,-74*
CCCC#Cc1ccc2c(c1)COc1c3ccccc3nn1-2,-76*
Brc1ccc(/C=N/Nc2ccccc2)cc1,-92*
O=C(c1cccc(-c2nnc(-c3ccccc3)o2)c1)N1CCCCC1,-76*
O=C(Nc1ncc(Cc2ccc(SC(F)F)cc2)s1)c1ccc(OC(F)F)cc1,-129*
CC(C)c1nnc(NC(=O)c2cccs2)s1,-102*
OC1(c2ccc(Cl)cc2)CCN(Cc2cn[nH]c2-c2ccc(F)cc2)CC1,61
O=C(NC(=Nc1nc2ccccc2o1)NC(=O)c1ccccc1)c1ccccc1,-105*
Cc1nc2ccc(C(=O)OCc3ccccc3Br)cc2nc1C,-166*
Cc1ccc(C(=O)N2C(CC(=O)Nc3ccc(Cl)cc3)C(=O)NC3CCCCC32)cc1 (centres undefined),-72*
Fc1cccc(Nc2cc(-n3cccn3)ncn2)c1,-147*
O=C(Nc1cc(Cl)cc(Cl)c1)c1cnn2cccnc12,-97*
CN(C)C(=O)CSc1nnc(C23CC4CC(CC(C4)C2)C3)o1,-160*
Cc1cc(NC(=O)c2ccc(NC(=O)C(C)C)cc2)no1,-62*
CCOC(=O)c1c(C)[nH]c(C(=O)COC(=O)C2CC2C)c1C (centres undefined),-143*
CC(=O)c1ccc(OCc2cc(C(=O)NC(C)c3cnn(C)c3)no2)cc1 (centres undefined),-87*
Cn1nnc2cc(C(=O)Nc3ccc(Cl)cc3)ccc21,-117*
O=C(Nc1ccc2c(c1)OCO2)c1ccccc1,-120*
C/C(=N\NC(=O)c1ccccc1)c1cccc(Br)c1,-110*
NC(=O)COc1ccc2cc(-c3ccccc3)c(=O)oc2c1,-87*
CCOc1ccc(NC(=O)Nc2cccnc2)cc1,-141*
Cc1ccc(OCc2cc(C(=O)N3CCC(c4ccccc4Cl)C3)no2)cc1C (centres undefined),-165*
Cc1cc(=O)n2[nH]c(-c3ccc(F)cc3)cc2n1,-64*
Cn1cc(Cl)c(C(=O)Nc2nccs2)n1,-72*
COC(=O)c1ccc(Nc2nc(C)cc(C)n2)cc1,-83*
SMILES,aSyn 5UTR act
N#CC1=C(N)Nc2nc3ccccc3n2C1c1ccc(F)cc1 (centres undefined),-117*
Cc1cc(C(=O)CN2C(=O)NC(CC(C)C)C2=O)c(C)n1-c1ccccc1F (centres undefined),-148*
COc1ccc(NC(=S)Nc2cc(C)ccn2)c(OC)c1,-243*
CCOc1cccc(C(=O)NC(=S)Nc2cccnc2)c1,-142*
COC(=O)c1ccccc1NC(=O)/C=C/c1ccco1,-68*
Cc1ccc(Nc2nc(Nc3ccc(C)cc3)nc(SC3=NCCS3)n2)cc1,-95*
CCCCN(Cc1ccccc1)c1ncnc2nc[nH]c12,-63*
O=C(NNC(=O)c1ccccc1O)c1cccc(Br)c1,-133*
COc1ncccc1-c1nnn(-c2ccccc2)n1,-156*
O=C(Cc1ccccn1)c1ccc(F)cc1,-64*
Cc1cc2nc(C3CCN(Cc4nnnn4Cc4cccs4)CC3)[nH]c2cc1C,63
C=CCN(C(=O)C1CSC2(C)CCC(=O)N12)c1nc(-c2ccccc2)cs1 (centres undefined),-68*
O=C(CSc1nnc(NC(=O)c2ccc(F)cc2)s1)NC1CC1,-79*
O=C(Nc1ccccc1)c1cc2ccccc2c(=O)s1,-209*
O=C1CCCN1CCC(=O)N1CCCC(CO)(Cc2ccccc2)C1 (centres undefined),-98*
COc1ccccc1C(=O)N1CCN(CCNC(=O)C(=O)Nc2ccc(Br)c(C)c2)CC1,-89*
COc1ccc(-c2nn(-c3ccccc3)cc2C(=O)NC(=S)NNC(=O)c2ccncc2)cc1,73
CCOC(=O)c1c(NC2OC(=O)c3c2ccc(OC)c3OC)sc(C(=O)OC(C)(C)C)c1C (centres undefined),-80*
CN(C)/C=C(\C#N)C(=O)N/N=C/c1ccc(Cl)cc1,-66*
Clc1ccc(Cn2nc(-c3ccccc3)nc2-c2ccccc2)cc1,-114*
CCCSc1nnc(-c2c[nH]c3ccccc23)n1C,-78*
Cc1ccnc(NC(=O)c2cccc3ccccc23)c1,-63*
CCN1CCN(C(=O)c2cc(COc3ccc(C(C)=O)cc3OC)on2)CC1,-146*
CC(=O)c1cccc(NC(=O)CSc2ccc(-c3ccccn3)nn2)c1,69
COc1ccc(NC(=O)C#Cc2ccccc2)cc1,-385*
SMILES,aSyn 5UTR act
Cc1c2cnn(CC(=O)NC3CCCC3)c(=O)c2c(C)n1Cc1ccccc1,-100*
NS(=O)(=O)c1cc2c(cc1Cl)NC(C1C[C@H]3C=C[C@@H]1C3)NS2(=O)=O (some centres undefined),-80*
COc1cc(C(C)=O)ccc1OCc1cc(C(=O)N(C)CCC2CCCCO2)no1 (centres undefined),-188*
Nc1ccccc1N=Nc1ccccc1N,-222*
CCCC(=O)Nc1nc(C)c(-c2csc(Nc3cc(OC)ccc3OC)n2)s1,61
Cc1cccc(NC(=S)N/C(=N/S(=O)(=O)c2ccccc2)c2ccccc2)c1,-103*
Cc1cccc(OCc2n(CC(=O)OC3CC(C)CCC3C(C)C)c3ccccc3[n+]2C)c1 (centres undefined),60
O=C(NCCc1c[nH]c2ccccc12)c1cccnc1,-67*
Cc1ccc(C(=O)c2cnc3cc4c(cc3c2S(=O)(=O)c2ccccc2)OCCO4)cc1,-133*
Nc1nnnn1/N=C/c1ccc(N2CCCCC2)c([N+](=O)[O-])c1,-64*
